The source made the active and inactive calls.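 The calls were made as follows: active = compound cutting the TRPC4 channel signal by more than 30% at some tested dose, with a fitted dose response curve; inactive = no inhibition at any dose, or no curve fitted.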
These compounds were tested against Short transient receptor potential channel 4 (Mus musculus) (UniProt Q9QUQ5) (assay: TRPC4 channel inhibition, specificity check, SAR follow-up, selectivity assay for TRPC6 selective inhibitor project, cell-based, HEK293 TRPC4/mu-opioid, concentration-response, set 2 (AID 504866)). Settings: DAMGO, membrane potential dye; series mostly up to 20 µM; ratio, lower = inhibition: at the top concentration.
Short transient receptor potential channel 4 (Mus musculus), sequence (Q9QUQ5 whole entry, looked up): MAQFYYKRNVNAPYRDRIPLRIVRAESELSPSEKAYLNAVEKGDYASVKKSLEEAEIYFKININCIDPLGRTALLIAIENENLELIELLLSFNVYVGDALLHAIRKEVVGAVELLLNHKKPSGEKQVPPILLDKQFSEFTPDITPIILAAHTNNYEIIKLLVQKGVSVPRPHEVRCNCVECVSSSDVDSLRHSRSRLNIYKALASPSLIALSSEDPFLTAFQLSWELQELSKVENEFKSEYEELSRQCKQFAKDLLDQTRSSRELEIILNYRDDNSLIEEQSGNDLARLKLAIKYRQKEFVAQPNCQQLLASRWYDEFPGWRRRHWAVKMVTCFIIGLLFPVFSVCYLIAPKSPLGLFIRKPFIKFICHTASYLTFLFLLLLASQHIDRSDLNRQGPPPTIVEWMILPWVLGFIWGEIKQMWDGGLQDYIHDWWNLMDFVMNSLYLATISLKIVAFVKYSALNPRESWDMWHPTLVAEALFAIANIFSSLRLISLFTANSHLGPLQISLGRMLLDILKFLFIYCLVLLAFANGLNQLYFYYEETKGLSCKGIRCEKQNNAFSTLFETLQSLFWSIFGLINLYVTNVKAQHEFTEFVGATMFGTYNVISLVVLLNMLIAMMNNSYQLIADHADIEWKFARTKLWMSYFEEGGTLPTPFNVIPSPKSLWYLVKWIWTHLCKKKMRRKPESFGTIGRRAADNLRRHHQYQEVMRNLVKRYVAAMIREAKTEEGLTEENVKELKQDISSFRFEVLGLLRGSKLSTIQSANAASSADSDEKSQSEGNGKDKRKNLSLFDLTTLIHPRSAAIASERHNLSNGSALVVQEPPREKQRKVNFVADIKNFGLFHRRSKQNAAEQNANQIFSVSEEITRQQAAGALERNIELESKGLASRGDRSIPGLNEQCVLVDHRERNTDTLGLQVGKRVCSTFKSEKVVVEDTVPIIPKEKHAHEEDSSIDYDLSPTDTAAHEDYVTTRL

Row | Compound | ratio, lower = inhibition
1 | OCCC1CN(Cc2ccc3nsnc3c2)CCN1CCCc1ccccc1 (stereo unspecified) | 10.8 (inactive)
2 | Clc1ccc(SCc2cc(N3CCCCC3)nc(-c3ccccn3)n2)cc1 | 46.9 (inactive)
3 | O=S(=O)(Cc1cc(N2CCN(c3ccccc3)CC2)nc(-c2ccccn2)n1)c1ccccc1 | 44.3 (inactive)
4 | OCCC1CN(Cc2ccc3nsnc3c2)CCN1C1CCCC1 (stereo unspecified) | 28.4 (inactive)
5 | CC(C)N1CCN(Cc2ccc3nsnc3c2)CC1CCO (stereo unspecified) | 46.1 (inactive)
6 | Cc1ccc(C)c(N2CCN(C(=O)c3ccc4nsnc4c3)CC2)c1 | 39.7 (inactive)
7 | Cc1cccc(CN2CCN(Cc3ccc4nsnc4c3)CC2CCO)n1 (stereo unspecified) | 30.4 (inactive)
8 | CC(C)CCN1CCN(Cc2ccc3nsnc3c2)CC1CCO (stereo unspecified) | 31.2 (inactive)
9 | CSCc1cc(N(C)c2ccccc2)nc(-c2ccccn2)n1 | 34 (inactive)
10 | CN1CCC(N2CCN(Cc3ccc4nsnc4c3)CC2CCO)CC1 (stereo unspecified) | 51 (inactive)
11 | Cc1ccccc1CN1CCN(Cc2ccc3nsnc3c2)CC1CCO (stereo unspecified) | 24.7 (inactive)
12 | CN1CCN(Cc2ccc3nsnc3c2)CC1CCO (stereo unspecified) | 52.5 (inactive)
13 | CC(C)CN1CCN(Cc2ccc3nsnc3c2)CC1CCO (stereo unspecified) | 39 (inactive)
14 | CC(C)N1CCC(N2CCN(Cc3ccc4nsnc4c3)CC2CCO)CC1 (stereo unspecified) | 43 (inactive)
15 | CSCc1cc(N2CCOCC2)nc(-c2ccccn2)n1 | 49.2 (inactive)
16 | O=S(=O)(Cc1cc(N2CCOCC2)nc(-c2ccccn2)n1)c1ccccc1 | 47.2 (inactive)
